Hit rate of the full screen: of about 63,000 compounds, about 1,100 (1.7%) were called active. Rule as the data show it: active = cytotoxicity above about 50%; inactive = the rest. The entries come from a sample that favours actives as a whole. Entries with a potency or affinity are not part of this list.
assay: cytotoxicity in HPDE-C7 cells, cell-based, fluorescence, HTS (AID 430); details: HPDE-C7 pancreatic duct cells viability, at 10 µM, stronger effect = higher value;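 also: cells exposed to compound for 48 hours before viability readout; 0% = vehicle and 100% = reference cytotoxic drug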

Row | Structure (SMILES) | cytotoxicity
1 | CCOc1ccc2[nH]c(=O)c(CN(Cc3cccs3)Cc3nnnn3C(C)(C)CC)cc2c1 | 12.9% (inactive)
2 | COC(=O)CCC(=O)Oc1ccc(OC(=O)CCC(=O)OC)cc1 | 31.7% (inactive)
3 | Cc1cc(=O)[nH]c(-n2nc(C)cc2C)n1 | -1.2% (inactive)
4 | CSC1=C(C#N)C(c2ccc(C)s2)CC(=O)N1 (configuration not stated) | -8.2% (inactive)
5 | O=C(CSc1nnc(COc2ccc(Cl)cc2)o1)OC1CCCCC1 | -7.9% (inactive)
6 | C=CCN(CC=C)S(=O)(=O)c1ccc2nc(NC(=O)C(C)C)sc2c1 | 76.7% (active)
7 | Cc1c(C(=O)OCCOC(C)C)[nH]c2c1C(=O)CC(C)(C)C2 | -12% (inactive)
8 | COc1ccc(-c2nc(C#N)c(NCCCN3CCOCC3)o2)cc1 | -6.6% (inactive)
9 | CCc1nnc(NC(=O)c2c(O)c3cccc4c3n(c2=O)CC4)s1 | 34.5% (inactive)
10 | COc1cccc(-n2ccnc2SCC(=O)Nc2cc(OC)ccc2OC)c1 | -21% (inactive)
11 | Cc1c(Cl)cccc1Nc1ccccc1C(=O)O | -3.4% (inactive)
12 | CS(=O)(=O)Nc1ccc(C(=O)NCCSCc2ccco2)cc1 | -13.9% (inactive)
13 | c1ccc(-c2nn3c(Cn4nnc5ccccc54)nnc3s2)nc1 | -48.7% (inactive)
14 | c1ccc(-c2cnc(CSc3ncnc4sccc34)o2)cc1 | -9% (inactive)
15 | CCOC(=O)c1sc2nc(NC(=O)C3CCCCC3)sc2c1C | 66.7% (active)
16 | Cc1ccc(S(=O)(=O)c2c(N)n(/N=C/c3ccco3)c3nc4ccccc4nc23)cc1 | 38.7% (inactive)
17 | CCOC(=O)c1cnc(SCC(=O)Nc2nnc(CC)s2)nc1N | -4.3% (inactive)
18 | CCCCNC(=O)c1cc2c(=O)n3cccc(C)c3nc2n1C | -12.6% (inactive)
19 | CCOC(=O)C1C(c2cccc(Cl)c2Cl)NC(=O)NC1(O)C(F)(F)F (configuration not stated) | -1.7% (inactive)
20 | O=C(Cc1ccc(Cl)cc1)NCCN1CCCC1 | 1.5% (inactive)
21 | Cc1cc2cc(CNC(=O)c3ccc(Br)o3)ccc2n1C | -1.5% (inactive)

Row | Structure (SMILES) | cytotoxicity
22 | Cc1cccc(N(CC(=O)NC2CCCC2)C(=O)CS(=O)CC(=O)Nc2ccc3c(c2)OCO3)c1 (configuration not stated) | 0.1% (inactive)
23 | OCC1OC(n2nc3ccccc3n2)C(O)C(O)C1O (configuration not stated) | -4.3% (inactive)
24 | CCCCCCc1cc2cc(C(=O)NC)c(=N)oc2cc1O | 19.4% (inactive)
25 | Fc1ccc(OCc2nc(-c3ccc(Br)o3)no2)c(F)c1 | 6.5% (inactive)
26 | O=C(Nc1nc2c(s1)CCc1ccccc1-2)c1ccco1 | 15.6% (inactive)
27 | Cc1cc(C)c2c(CN3CCN(C)CC3)cc(=O)oc2c1 | -8.5% (inactive)
28 | CC(=O)CSc1ncnc2nc[nH]c12 | 5.4% (inactive)
29 | O=C(NCc1ccco1)C1CCCCN1S(=O)(=O)c1ccc(F)cc1 (configuration not stated) | -4.3% (inactive)
30 | O=C(c1ccncc1)N1CCN(C(=O)c2cccs2)CC1 | -5.3% (inactive)
31 | COCCOC(=O)c1[nH]c2c(c1C)C(=O)CC(c1cc(OC)ccc1OC)C2 (configuration not stated) | 16.4% (inactive)
32 | Cc1cc(NC(=O)C(C)(C)C)no1 | -22.1% (inactive)
33 | COc1ccc(OC)c(C2CC(=O)NC(SC)=C2C#N)c1 (configuration not stated) | -2.9% (inactive)
34 | Cc1ccc2[nH]c3c(N4CCN(Cc5ccc6c(c5)OCO6)CC4)ncnc3c2c1 | 30.3% (inactive)
35 | COC(=O)Cc1cc(=O)n(-c2ccccc2)[nH]1 | -18.7% (inactive)
36 | C=CCn1c2ccccc2c2nnc(SCN3C(=O)c4ccccc4C3=O)nc21 | 21.1% (inactive)
37 | Cc1ccc(-c2nn3c(C)nnc3s2)cc1NC(=O)c1ccc(Br)o1 | -10.8% (inactive)
38 | Cc1nnc(NC(=O)c2cccc(F)c2)s1 | -2.4% (inactive)
39 | Cc1ccc(CC2SC(=O)NC2=O)cc1Cl (configuration not stated) | -2.2% (inactive)
40 | CC(=O)NC1(c2cccc(F)c2)CCN(C(=O)Nc2ccc(C#N)cc2)CC1 | -15% (inactive)
41 | Cc1c(C(=O)OC2CCCCC2)[nH]c2c1C(=O)CC(C)(C)C2 | -3.5% (inactive)
42 | Cc1nnc(SCc2ccc(Cl)cc2)n1CC1CCCO1 (configuration not stated) | 2.4% (inactive)

Row | Structure (SMILES) | cytotoxicity
43 | Cc1ccc(Nc2cc(C)nc3nc(C)nn23)c(C)c1 | -12.6% (inactive)
44 | Cc1ccccc1OCc1nc(-c2ccccc2)no1 | -12.2% (inactive)
45 | CCOCCCNC(=O)C(c1ccc(OC)cc1)N(Cc1ccc2c(c1)OCO2)C(=O)CNC(C)=O (configuration not stated) | -6.5% (inactive)
46 | Cc1ccc2cccc(OC(=O)c3ccc4c(c3)OCCO4)c2n1 | 53% (active)
47 | C=C1c2ccc(C)cc2NC(=O)N1c1ccccc1 | -11.1% (inactive)
48 | Cc1ccc2nc(NCCO)nc(-c3ccccc3)c2c1 | 16.6% (inactive)
49 | O=S(=O)(c1ccc(OCC(O)CNCc2ccco2)c(Cl)c1)N1CCOCC1 (configuration not stated) | -9.8% (inactive)
50 | COc1cc2c(cc1OC)C(c1cc(OC)c(OC)c(OC)c1)NCC2 (configuration not stated) | 4.6% (inactive)
51 | CCSc1nc(C)c(CC)c(C)c1C(N)=O | 1.9% (inactive)
52 | COc1ccc(C2C(C#N)=C(C)NC3=C2C(=O)c2ccccc23)cc1 (configuration not stated) | 55.2% (active)
53 | CCOCCCNC(=O)CSc1ccccc1 | -13.6% (inactive)
54 | Cc1[nH]nc2c1C1(CCN(Cc3ccccc3)CC1)C(C#N)=C(N)O2 | -9.5% (inactive)
55 | O=C(NCc1nc2ncc(Br)cc2[nH]1)c1ccccc1 | -4.4% (inactive)
56 | Cc1cccn2c(=O)c3cc(C(=O)N4CCc5ccccc54)n(C)c3nc12 | 10.4% (inactive)
57 | COc1cc(C2C(C(=O)c3ccc(C)o3)=C(O)C(=O)N2c2cc(C)on2)ccc1O (configuration not stated) | -0.7% (inactive)
58 | CCOC(=O)c1c(C)nn(Cc2ccccc2)c1N | -1.6% (inactive)
59 | O=C(COc1ccc(-c2nnco2)cc1)N1CCN(S(=O)(=O)c2ccccc2)CC1 | -13% (inactive)
60 | O=C1N=c2ccccc2=C1c1sc(=S)n(CC2CCCO2)c1O (configuration not stated) | -0.5% (inactive)
61 | CN(c1ccc(O)cc1)c1nc(-c2ccccc2)cs1 | 8% (inactive)
62 | CC1CCCCN1S(=O)(=O)c1ccc(NC(=O)c2cccs2)cc1 (configuration not stated) | 52.1% (active)

Source: PubChem BioAssay AID430 (Sanford-Burnham Center for Chemical Genomics, 2006)
